# PERK inhibitor – human PERK inhibition, primary cell-based screen | CHO PERK-DD fusion, SEAP luminescence translation reporter | inhibition, % at 5.6 µM | 220,000 compounds, 0.17% hits;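 active = inhibition above the mean inhibition of all tested compounds plus 3 SD, set separately per screening campaign, cut at about 2.9% in these data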;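 also: PERK kinase domain activated by AP20187 dimerizer at 100 nM; 0% = DMSO with dimerizer and 100% = rapamycin at 8.4 µM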
# eIF4H FP inh – inhibitors of RNA binding by human eIF4H; AID 2012; Q15056; 290,000 compounds, 0.94% hits; eIF4H fluorescence polarization binding assay; inhibition, % at 35 µM;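 also: calls also rest on retests at 20 µM and on dose response follow-up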
# MLLE-PAM2 inh – inhibitors of microRNA-mediated deadenylation, human PABP1 MLLE binding. 360,000 compounds, 0.36% hits. inhibition, % at 20 µM. GST-MLLE / FITC-PAM2 fluorescence polarization; in the data active = inhibition above about 35%, passing the limit was not always enough;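 also: plate controls were DMSO wells with GST-MLLE for no effect and wells lacking GST-MLLE protein for full effect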
# eIF4E 4G PPI – blocks eIF4E binding to eIF4G; P63073+Q04637; TR-FRET eIF4E-eIF4GI(517-606) binding, 2 h; inhibition, % at 21.7 µM; 220,000 compounds, 0.37% hits;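 active = inhibition above about 30%, limit read from the data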;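 also: 0% = full FRET control wells and 100% = background wells lacking eIF4GI fragment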
# PABP polyA inh – blocks human PABP binding to poly(A) RNA; P11940; fluorescence polarization; inhibition, % at 35 µM; 290,000 compounds, 1% hits; AID 2014;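 also: calls also rest on retests at 20 µM and on dose response follow-up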
# Numbers without * were called inactive; i = inactive; u = inconclusive; x = not tested or not shown; + = active, no number; [ ] = remark or other dose. The list is not random: actives were taken first. Their share in the collection is about 1.6%. Unless noted, no rule for the calls is given here.
SMILES,PERK inhibitor,eIF4H FP inh,MLLE-PAM2 inh,eIF4E 4G PPI,PABP polyA inh
CCOC(=O)c1ccc2[nH]c(C)cc(=O)c2c1,1.1,0.4,14.2,2.1,-0.2
CN(C)c1ccc(-c2nnc(-c3ccc(S(=O)(=O)C(F)F)cc3)o2)cc1,1.1,67.6*,-63.1,-32.1,74.1*
O=C1C2C3C=CC(C3)C2C(=O)N1c1cccc2cccnc12 (stereo unspecified),0.0,8.7,6.2,4.2,2.0
O=[N+]([O-])c1ccc(N=Cc2sc3ccccc3c2O)cc1,0.2,40.6,-56.3,-3.0,9.8
COc1ccccc1/C=C/C=N/n1c(-c2n[nH]c3c2CCC3)n[nH]c1=S,0.4,6.3,-36.9,2.9,3.6
Cc1cc(C(=O)N2CCCC(C(=O)c3cc(F)ccc3F)C2)c(C)o1 (stereo unspecified),0.6,8.2,-6.9,0.9,-1.0
C=CCNC(=O)COC(=O)c1c2c(nc3ccccc13)CCC2,x,58.6*,-8.0,x,36.2*
N#Cc1c(Nc2cccc(F)c2)sc2c(O)cc(=O)[nH]c12,1.3,55.7*,-83.9,3.3,+
O=C(Cn1cc(C(=O)COc2ccccc2)c2ccccc21)NCc1ccco1,-1.8,35.5*,-40.6,1.7,54.9
CCNC(=O)NC(=O)C(C)OC(=O)CCCSc1nc2ccccc2s1 (stereo unspecified),0.6,-4.3,-3.6,1.1,-2.9
CCc1cc(C(=O)Cc2cnn(-c3ccccc3)c2)c(O)cc1O,0.7,-6.2,3.6,19.1,3.6
COc1ccccc1OCCC(=O)O,0.6,+,-4.1,0.9,59.6*
CC(C)Nc1nc(NC(C)C)nc(Oc2ccc(=O)n(C)n2)n1,-0.2,-5.1,0.5,-0.7,-0.2
Cc1c(-c2ccc(/C=N/NC(=O)C(=O)Nc3ccccc3F)o2)cccc1[N+](=O)[O-],2.1,7.0,-85.0,-8.0,-4.7
O=C(NCC(c1ccc(F)cc1)N1CCOCC1)c1ccccc1F (stereo unspecified),0.1,-1.7,-5.0,2.7,1.8
COc1ccc(NC(=O)/C=C/c2ccc(C)o2)cc1S(=O)(=O)N1CCOCC1,0.2,22.6,13.9,17.1,-0.8
COc1cc(C(=O)NC2=NCCS2)ccc1OCc1c(C)noc1C,0.9,-5.3,42.1*,1.7,1.5
COCCNC(=O)C1Nc2ccc(C(F)(F)F)cc2C2C=CCC12 (stereo unspecified),x,x,-0.9,x,x
COC(=O)C1C2CCC(C2)C1C(=O)OCC(=O)c1ccc(C)cc1 (stereo unspecified),0.1,-1.6,0.7,0.0,7.3
c1cnc2ccc(C(c3nnnn3C3CCCC3)N3CCN(c4nc5ccccc5s4)CC3)cc2c1 (stereo unspecified),-2.2,+,-7.4,-26.6,51.0*
CCOc1ccc2[nH]c(=O)c(C(c3nnnn3Cc3ccco3)N3CCC(C)CC3)cc2c1 (stereo unspecified),-0.1,50.1*,-30.5,2.1,2.1*
COC(=O)c1ccccc1CSc1nsc(/C=C/N(C)C)c1C#N,x,59.9,-75.0,x,+
Cc1ccccc1-n1c(C)cc(/C=C(\C#N)C(=O)NCC2CCCO2)c1C (stereo unspecified),-0.4,87.8*,4.4,11.9,2.3*
CC(=O)Nc1sc(/C(C#N)=C\c2cccc(Cl)c2)nc1-c1ccc(C)cc1,0.9,127.4*,i,0.7,81.3*
CC(C)(C)NC(=S)NC(=O)C12CC3CCC(CC(C3)C1)C2,0.6,-7.7,23.3,-4.3,2.2
SMILES,PERK inhibitor,eIF4H FP inh,MLLE-PAM2 inh,eIF4E 4G PPI,PABP polyA inh
O=C(CCS(=O)(=O)c1ccc(Br)cc1)NCc1ccco1,x,80.8*,-6.8,x,1.6
Cn1ccsc1=NC(=O)c1ccc([N+](=O)[O-])o1,x,80.3*,-3.8,x,44.8*
CN1CCc2c(sc(/N=C/c3ccco3)c2C(N)=O)C1,1.6,67.6*,3.5,-2.3,56.7*
COc1ccccc1/C=C/C(=O)c1ccccc1,-0.7,4.3,13.1,-0.1,7.1
O=C(Cn1cc(C(=S)N2CCOCC2)c2ccccc21)N1CCOCC1,0.3,-13.7,13.3,0.5,-13.4
CC(C)(C)C(=O)Nc1c2c(nn1-c1ccc(F)cc1)CSC2,x,4.8,36.6*,x,4.5
CCCCN1C(=O)Nc2ccccc2S1(=O)=O,0.9,6.6,-2.8,-6.5,3.4
Fc1ccc(F)c(C2=NNC(=NCC3CCCO3)SC2)c1 (stereo unspecified),0.4,-12.9,64.2*,0.3,0.8
CCN(CC)CCN(Cc1cc2cc3c(cc2[nH]c1=O)OCCO3)C(=S)NCC(C)C,x,-13.3,-123.2,x,2.1
O=C(O)c1ccc(N/N=C/c2ccc(F)c(F)c2)cc1,1.5,-9.6,-8.3,-8.1,-23.7
COc1ccc(N(CC(=O)N2CCN(C)CC2)S(=O)(=O)c2ccccc2)cc1OC,0.5,-11.4,2.7,0.1,7.5
O=C(O)c1cccc(-c2ccc(/C=C3/SC(=Nc4ccccc4)N(Cc4cccnc4)C3=O)o2)c1,x,63.6*,-10.5,x,47.7*
Cc1nnc(SCC(=O)NC(C)(C)C)n1C1CCCCC1,0.6,-4.0,-123.0,4.4,9.9
Cc1ccccc1CSc1nnc(-c2ccco2)n1Cc1ccco1,-0.4,4.0,-21.1,-0.2,11.8
CCOC(=O)C1(C)CCCCCN1C(=O)c1ccc(Cl)nc1 (stereo unspecified),x,x,-0.7,x,x
Cn1nccc1C(=O)c1ccc(Cl)cc1,3.1*,8.0,-3.7,0.8,1.4
COC(=O)c1sc(N2C(=O)C(O)=C(C(=O)c3ccc(C)o3)C2c2ccco2)nc1C (stereo unspecified),x,52.2*,-18.9,x,34.4*
Nc1nnc(CC(=O)N/N=C/c2ccc(-c3ccccc3)o2)s1,0.7,82.3,-20.6,2.0,2.9*
COc1ccc(-c2nnc(NC(=O)c3ccc(S(=O)(=O)N4CCc5ccccc5C4)cc3)o2)cc1,0.4,21.1,-3.0,-26.1,8.0
Cc1ccc2cc3c(NC(=O)c4cccnc4)nn(C)c3nc2c1,0.7,9.3,-11.1,-3.6,-7.2
COc1cc(C(=O)N=c2sccn2C)c([N+](=O)[O-])cc1OC,x,-9.6,-47.9,x,2.8
Cc1cc(C)cc(N(CC(=O)Nc2ccccc2)C2=NC3CS(=O)(=O)CC3S2)c1 (stereo unspecified),-0.9,-5.3,17.1,-1.4,18.8
COc1cccc(NC(=O)Nc2ccc(C(C)(C)C)cc2)c1,0.3,3.1,0.2,65.8*,2.7
O=C(NC(=S)Nc1cccc2cccnc12)c1ccccc1,1.4,4.2,39.1*,-0.5,4.6
CCN(CC)C(=O)CC(c1cc(OC)c(OC)c(OC)c1)c1c(OC)cc(OC)c2c(-c3ccccc3)cc(=O)oc12 (stereo unspecified),x,103.4*,-3.1,34.5*,45.7*
SMILES,PERK inhibitor,eIF4H FP inh,MLLE-PAM2 inh,eIF4E 4G PPI,PABP polyA inh
O=C(O)c1ccccc1NCc1ccncc1,-0.4,-7.4,13.2,-2.8,-8.8
CCOC(=O)/C(C#N)=C/c1cc2cc(C)c(C)cc2nc1Cl,1.5,2.5,-12.2,-2.4,11.5
Cc1cc(C(=O)CSc2nc3ccccc3o2)c(C)n1C1CC1,0.7,88.1*,6.5,-1.9,98.1*
CC(=O)Nc1c(C)nn(C(C)=O)c1C,-0.2,-8.7,5.6,4.8,2.9
Cn1cccc1/C=C1\Cc2ccccc2C1=O,-0.2,-1.8,-3.5,-1.7,-14.4
CC(=O)C1=C(Nc2ccccc2)CC(C)(O)C(C(C)=O)C1c1ccccc1 (stereo unspecified),1.8,-1.4,-6.0,1.7,3.6

# Assay outcomes deposited in PubChem BioAssay by several laboratories.
